# Sampled rows, rich in hits. Any-hit rate of the full collection: about 5.7%.
# IL1B secr inh – inhibitors of inflammasome signaling (IL-1 beta secretion); THP-1 LPS/ATP IL-1B secretion, AlphaLISA, 16 h; hits give low values; activity change, % at 57.5 µM; 360,000 compounds, 4.7% hits; in the data active = activity change below about -50%; inconclusive = mostly about -30% to -49%; also: % is scaled to controls: 0 for no effect and ±100 for the full control effect
#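 Secreted IL-1B measured by AlphaLISA bead assay after 16 h compound exposure of THP-1 cells; compounds (final up to 57.5 uM) added 1 h before LPS (250 ng/mL) and ATP (1.25 mM) stimulation; lower signal means less secretion.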
# HepG2 tox – HepG2 cytotoxicity, counter-screen for TGF-b inhibitors | Potency, µM (highest dose often 46.1 µM), for the others: at the top dose activity change, negative = cytotoxicity, most hits filed as cytotoxic | HepG2 CAGA-GFP viability, ATP luminescence, 18 h | 410,000 compounds, 0.76% hits | AID 588856; also: potency is read from the fitted curve at half-maximal effect
#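 CellTiter-Glo luminescence gave cytotoxicity after 18 hours at 37 degrees C. The cells were HepG2 CAGA-GFP in 1% FBS DMEM, stimulated with 500 pg/mL TGF-beta after compound addition. %Activity was normalised to no-cell wells (complete cell-killing) and DMSO (no toxicity), and curves were fitted and classified.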
# ATXN2 expr inh – inhibitors of ATXN2 expression; HEK-293 ATXN2-luciferase reporter, luminescence, 24 h; Potency, µM (doses to about 57 µM), for the others: at the highest dose activity change, negative = inhibition, hits mostly inhibitors; 360,000 compounds, 0.72% hits; also: potency is read from the fitted curve at half-maximal effect; % is scaled to controls: 0 for no effect and ±100 for the full control effect; nearly all actives have a fitted effect of over 55% in size
#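 ATXN2-luciferase reporter cells (luciferase flanked by upstream and downstream ATXN2 gene portions) were treated 24 h at 37 °C with compounds at up to 57 uM. SteadyGlo luminescence gave expression; GF-AFC fluorescence gave viability.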
# ATXN viability – viability counter-screen for ATXN expression inhibitors; 400,000 compounds, 0.49% hits; S2 cells (HEK-293 line with an ATXN2-luciferase reporter) viability, CellTiter-Fluor protease fluorescence, 24 h; Potency, µM (top dose mostly 56.7 µM), most hits filed as cytotoxic; also: potency is read from the fitted curve at half-maximal effect; nearly all actives have a fitted effect of over 40% in size
# TGFb SMAD3 inh – blocks TGF-b signaling | Potency, µM (titrated, usually from 46.1 µM), for the others: top-dose activity, negative = inhibition, hits mostly inhibitors | HepG2 CAGA-GFP TGF-b/SMAD3 reporter, GFP fluorescence, 18 h; TGF-beta stimulated, 500 pg/mL final | 410,000 compounds, 1.2% hits; also: potency is read from the fitted curve at half-maximal effect; % is scaled to controls: 0 for no effect and ±100 for the full control effect; nearly all actives have a fitted effect of over 65% in size
#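 GFP signal (ex488/em500-530) from TGF-beta-stimulated HEPG2 CAGA-GFP cells, 500 pg/mL final, 18 h at 37 degrees C in DMEM plus 1% FBS, normalized to unstimulated and DMSO-stimulated controls.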
# An asterisk follows results filed as active; i = inactive; ? = inconclusive; / = not tested or not shown; [ ] = remark or other dose. Unless noted, calls follow the shape of the dose curve; as a rule, active = well fitted curve in the direction sought with a large enough effect; inconclusive = small, poorly fitted or top-dose-only effect, or another doubt; inactive = no such curve, though single readings can be large; an effect the other way counts as inactive or inconclusive.
SMILES,IL1B secr inh,HepG2 tox,ATXN2 expr inh,ATXN viability,TGFb SMAD3 inh
CCOC(=O)C(O)c1ccccc1 (stereo not drawn),/,/,7%,i,/
CC1CCN(c2nc(Cl)nc(Nc3ccc([N+](=O)[O-])cc3)n2)CC1,-99*,7%,?,/,-21%
COc1ccc(N2CCN(c3oc(/C=C/c4ccccc4OC)nc3C#N)CC2)cc1,/,-1%,/,/,/
Cc1ccc(Nc2nc(-c3ccccc3)nc3ccccc23)cc1,/,-56%,?,?,?
Cc1cccc(C(=O)N2CCC(=O)N(C(COCc3ccc(Cl)cc3)Cc3ccccc3)CC2)c1 (stereo not drawn),-28,-18%,?,?,?
CCOc1ccc(Nc2c(S(=O)(=O)c3ccccc3)cnc3ccc(CC)cc23)cc1,/,-27%,?,?,11µM*
Cc1ccc(NC(=O)c2nnn(Cc3cccc(C(F)(F)F)c3)c2N)c(C)c1,/,-11%,?,?,-10%
CC(=O)Nc1ccc(NC(=O)c2oc3cc(C)c(C)cc3c2C)cc1,-50*,3%,-9%,i,2%
CCOC(=O)c1ccc(NC(=O)c2csnn2)cc1,/,-3%,37%,i,15%
COc1cccc(CN2CCc3nnc(CCc4ccccc4)n3CC2)c1OC,/,/,/,i,/
Cc1cc(=O)c2ccccc2n1Cc1ccccc1,-50*,-22%,?,i,?
COc1ccc(C2c3ccc4ccccc4c3Oc3ncn4nc(Cc5ccccc5)nc4c32)cc1OC (stereo not drawn),18,5%,7%,i,-2%
CC1C/C(=C\c2cccnc2)C(=O)/C(=C/c2cccnc2)C1 (stereo not drawn),-101*,16µM*,?,/,?
COc1ccc(-c2cc3nc(-c4ccccc4)cc(N4CCC(O)CC4)n3n2)cc1,-151*,-1%,/,i,?
CC(C)C[C@@H](CN1CCCC1CN1C(=S)NC[C@@H]1Cc1ccccc1)N1C[C@H](Cc2ccccc2)N(CC2CCCCCC2)C1=S (stereo partly drawn),42,/,-24%,?,/
N#CC1=C(N)CCC1,/,1%,/,/,3%
Cc1cccc(NC(=O)CSc2nnc(-c3cc(C)n(-c4ccccc4)c3C)o2)c1C,-80*,-23%,2%,i,-8%
CCN(c1ccccc1)S(=O)(=O)c1cc(C(=O)NCC(c2ccc(OC)cc2)N(C)C)ccc1C (stereo not drawn),-74*,-23%,-22%,i,?
Oc1[nH]c2ccccc2c1N=Nc1nc(Nc2ccccc2)nc(N2CCOCC2)n1,?,-5%,/,?,33%
COC(=O)Cc1[nH]nc2c1C(c1cc(OC)c(OC)c(OC)c1)C(C#N)=C(N)O2 (stereo not drawn),-3,-1%,-5%,i,?
CC1CCCC(C)N1S(=O)(=O)c1ccc(Cl)cc1 (stereo not drawn),-3,8%,-3%,i,13%
CCCCCC[C@@H](CCC)C(=O)O,/,/,-13%,i,/
O=C(N[C@@H]1c2ccccc2C2(CCN(Cc3c(O)ccc4ccccc34)CC2)[C@H]1O)c1ccccc1,/,/,/,i,/
CC(C)C[C@H]1CN([C@@H](CC(C)C)CN2CCC[C@H]2CN2C(=O)C(=O)NC[C@@H]2Cc2ccc(O)cc2)C(=O)C(=O)N1CC1CCCCCC1,-52*,/,?,/,/
CC(C)(C)c1ccc(C(=O)NCCc2csc(-c3ccc(Cl)cc3)n2)cc1,/,-18%,-12%,i,13µM*
SMILES,IL1B secr inh,HepG2 tox,ATXN2 expr inh,ATXN viability,TGFb SMAD3 inh
CCCN1C(=O)c2ccccc2NC1c1ccc(OC)c(COc2cccc(C)c2C)c1 (stereo not drawn),/,-13%,/,/,1%
COc1cc(-c2oc3ccc(C)cc3c(=O)c2O)cc(OC)c1OC,/,-42%,?,/,2.5µM*
CCCCCCN1C[C@@H](n2cc(COC(=O)c3ccccc3)nn2)[C@H](O)C[C@@H]1c1ccccc1,25,-61%,-12%,?,?
Cc1ccc(SC(=O)c2c(C)noc2-c2cc(C)on2)cc1,-65*,-61%,3%,i,18µM*
CSc1cccc(NC(=O)C2CCCN(C(=O)c3cnn(-c4ccc(F)cc4)c3-n3cccc3)C2)c1 (stereo not drawn),/,-26%,/,/,18µM*
O=C(CSc1ncnc2[nH]ncc12)Nc1cccc(Oc2ccccc2)c1,-90*,-13%,-14%,i,-2%
COc1cc(OC)c(OC)cc1CN1CCc2nc(N3CCN(c4ccccc4F)CC3)ncc2C1,/,-19%,-22%,i,-36%
Cc1ccccc1Oc1nc2c(C)cccn2c(=O)c1/C=C(\C#N)C(=O)NC1CCS(=O)(=O)C1 (stereo not drawn),-97*,6.3µM*,-31%,?,?
CCc1ccc(-c2cn(C3CCCCC3)c(=S)[nH]2)cc1,-68*,-3%,17%,i,-19%
COc1ccccc1NC(=O)Cn1c(=O)n(CC(=O)NCc2ccccc2Cl)c(=O)c2sccc21,/,-16%,4%,i,5%
N#CC1=C(N)c2ccccc2CC12CCCCC2,-52*,-46%,-15%,i,?
N=c1oc2cc(O)ccc2cc1C(=O)Nc1ccc(F)cc1,-56*,0%,42%,/,0%
COc1ccc(NC(=O)c2cccs2)cn1,-4,-12%,20%,i,17%
[O-][n+]1onc2c1CCc1c-2nc(-c2ccccc2)n1OCc1ccccc1,-19,3%,-14%,i,9%
CCCCN1CC(O)=C(c2nc(-c3ccc(Cl)cc3)cs2)C1=N,19,9%,?,?,-16%
CNC[C@H](Cc1ccccc1)NC[C@@H](Cc1cccc2ccccc12)NCCc1ccc(C)cc1,-106*,18µM*,?,?,?
COc1ccc(Cl)cc1NC(=O)c1c(NCc2cccs2)sc2c1CCCC2,/,-38%,/,/,?
CCCN(CC(=O)Nc1ccccc1OC)C(=O)CSc1ccc(Br)cc1C,-54*,-29%,-30%,i,?
CCOC(=O)c1[nH]c(C)c(CCC(=O)N2CCN(c3cc(C)ccc3C)CC2)c1C,/,-30%,?,i,?
CC(C)c1ccc(C(=O)NCCCN2CCOCC2)cc1,15,-9%,23%,i,-14%
ON=C1c2ccccc2-c2cc(Br)ccc21,-52*,-65%,11%,i,-19%
Cc1ccc(S(=O)(=O)c2cn(CC(=O)Nc3ccc(F)cc3)c3cc4c(cc3c2=O)OCO4)cc1,/,1%,7%,i,-13%

# Screening results: PubChem, National Center for Advancing Translational Sciences (NCATS)
